For 42 sequences, binding signal results are on record in paper PMC7819943, “Rice protein-binding microarrays: a tool to detect cis-acting elements near promoter regions in rice”.

In all, about 68,000 sequences were measured (“fluorescence intensity (a.u.)”: median about 9,100, highest 2% from about 16,000 on). The sample holds the highest values, similar sequences and a random draw of the others, so the mix is not that of the screen.

This experiment deals with OsWRKY34 (Oryza sativa, UniProt Q0JBA9 1-250). Nature of the experiment: protein-binding microarray (RPBM); PBS, 2% BSA, 51.3 ng/ul salmon testes DNA, 50 uM zinc acetate, 200 nM TF, 25 C, 1 h; high values mean tight binding. Conditions: protein: recombinant; tags: N-terminal polyhistidine and DsRed monomer fusion (pET32a); label: CyDye5-dUTP incorporated in the synthesized complementary strand; 3' TTTTT single-stranded linker to array surface; dsDNA, one strand shown. In short, it runs like this: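 The binding signal for each feature is its fluorescence intensity in arbitrary units. An Axon 4000B scanner was used to read a custom Agilent array that had been made double-stranded with Cy5-dUTP primer extension, blocked with 2% BSA, incubated at 25 °C for 1 h with 200 nM protein in PBS, 2% BSA, salmon testes DNA and 50 µM zinc acetate, and washed. The protein was an N-terminal polyhistidine–DsRed transcription factor fusion from E. coli BL21-CodonPlus, purified on Ni–NTA.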
OsWRKY34, sequence (Q0JBA9 entry or part of it): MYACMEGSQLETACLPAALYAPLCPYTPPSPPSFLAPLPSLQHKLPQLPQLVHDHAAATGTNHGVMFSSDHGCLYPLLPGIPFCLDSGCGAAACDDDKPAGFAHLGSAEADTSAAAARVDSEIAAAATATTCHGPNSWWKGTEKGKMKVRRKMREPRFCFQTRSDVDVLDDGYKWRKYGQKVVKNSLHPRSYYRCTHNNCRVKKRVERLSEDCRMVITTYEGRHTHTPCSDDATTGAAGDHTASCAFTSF
Turning to “TGGTTTTGGCAGCTGCTGTGTGCACTTGTGGGTTTTTTCTCGGAGTCACCTAGTGCAG”, the binding signal was 8960 fluorescence intensity (a.u.).

“GGTTAGGTTTTTTTATAGAGGGAGTAGTATGCAATTATTTCGGAGTCACCTAGTGCAG”: the binding signal was 9450 fluorescence intensity (a.u.).

With “CACTCCTGCTGCCGTCCAGTTGCAATTGCGTTTTCTCCTTCGGAGTCACCTAGTGCAG”, the binding signal was 16700 fluorescence intensity (a.u.).

As to “CCTCTTAACTCTTTCCCATTCCCAAATGCGCCACTGTCTCCGGAGTCACCTAGTGCAG”, the binding signal is 9190 fluorescence intensity (a.u.).

On to “AGGAGATGCGGTAGTTTTTTTGGTACTGCGTGCGGTGGGGCGGAGTCACCTAGTGCAG”, for which the binding signal was 8400 fluorescence intensity (a.u.).

As to “GCTACACCGCACCCACCACAGCCAGACTTGAACTTGTTGACGGAGTCACCTAGTGCAG”, the binding signal was 8950 fluorescence intensity (a.u.).

On to “ATGAAATGTTTGTCATTTCTGGTGGGGCTGTTAGTTAATTCGGAGTCACCTAGTGCAG”, for which the binding signal is 9970 fluorescence intensity (a.u.).

Take “TCCTTTGACTTTTTAACCAGCTGTCTACTAGTAGTACTACCGGAGTCACCTAGTGCAG”: the binding signal was 17800 fluorescence intensity (a.u.).

“CTGCCGCGCTTCGTCGCCGCGCTCGCCCGTCTTTCGCTCTCGGAGTCACCTAGTGCAG”: the binding signal is 8230 fluorescence intensity (a.u.).

On to “TCCGTCGTCTTCCTTTACTGGTTCTATGTCTTCTCAGTAACGGAGTCACCTAGTGCAG”, for which the binding signal is 10800 fluorescence intensity (a.u.).

“GCTTAATTACATGGGAGAGGCTTTGTTTCTTGTTTATTTTCGGAGTCACCTAGTGCAG”: the binding signal was 8760 fluorescence intensity (a.u.).

With “TCCGTATTTTAATGTATGACGCTGTTGACTTTCGACCTACCGGAGTCACCTAGTGCAG”, the binding signal was 13900 fluorescence intensity (a.u.).

Consider “GTGGGTCCACTTGCTACACATACCACCCCACTTAAACTTTCGGAGTCACCTAGTGCAG”, for which the binding signal is 8640 fluorescence intensity (a.u.).

Regarding “CAATCTCTCTCTCTCTCTCTCTCGCTGCTGCTGCTCCTTCCGGAGTCACCTAGTGCAG”, the binding signal was 9770 fluorescence intensity (a.u.).

As for “TTTGTCCTGGGCTTCTTTCGGCCCAATCTCTCTCCCGTCGCGGAGTCACCTAGTGCAG”, the binding signal was 11100 fluorescence intensity (a.u.).

Turning to “CTCCGTTTTCACCCCTATGTATAGTTTATATGTAAATTGCCGGAGTCACCTAGTGCAG”, the binding signal was 8830 fluorescence intensity (a.u.).

In the case of “TAATAAGTGAGACCAAATATTGATTGTGTAGTATATATTTCGGAGTCACCTAGTGCAG”, the binding signal was 8670 fluorescence intensity (a.u.).

As for “CTTGCTGTTACGCACCACATTGATTTACTTTCTTTTTCTTCGGAGTCACCTAGTGCAG”, the binding signal is 11600 fluorescence intensity (a.u.).

For the sequence “TTGGTGGCCTTTTCTCCCTTTTTTGCATGTGCTTTGCTCTCGGAGTCACCTAGTGCAG”, the binding signal is 14100 fluorescence intensity (a.u.).

As for “ACTTTGTCACTTGACTTATTCTCTGGCCGTGCGTATAAATCGGAGTCACCTAGTGCAG”, the binding signal is 8150 fluorescence intensity (a.u.).

Take “CTTGGGGAAGGCGGCGGGTGTCGGGGAGGGCGAGGGTATCCGGAGTCACCTAGTGCAG”: the binding signal is 18000 fluorescence intensity (a.u.).

As to “GGAGGATGCGGGTGGTGGTGGAGGAGGAGGAGGCCGAGGTCGGAGTCACCTAGTGCAG”, the binding signal is 12400 fluorescence intensity (a.u.).

Take “TCTTTCCTGTTTCCGCTTGGTTTTCCGGTGTTTATTTTGTCGGAGTCACCTAGTGCAG”: the binding signal is 14200 fluorescence intensity (a.u.).

Turning to “CTGGTTACTTTCTCATTTCTTCCTCGCTCGCGCGCTCTCTCGGAGTCACCTAGTGCAG”, the binding signal was 10800 fluorescence intensity (a.u.).

As for “TGTTCTTGTTTGTGTTTTCTTCTTCGTCTCCGGCGACGGCCGGAGTCACCTAGTGCAG”, the binding signal was 10000 fluorescence intensity (a.u.).

With “AGGCGGAGGAGGGGAGGCGGAAGGGGTTCGCGTCGGCGGCCGGAGTCACCTAGTGCAG”, the binding signal was 12200 fluorescence intensity (a.u.).

On to “CGCATAATACTTTTACTTGCACCAATCAAGTACACGCTCTCGGAGTCACCTAGTGCAG”, for which the binding signal was 9320 fluorescence intensity (a.u.).

With “TCGCTCTCGTTGGATTCGGTTTGGTTTGGTTTGGGCCATGCGGAGTCACCTAGTGCAG”, the binding signal is 18700 fluorescence intensity (a.u.).

“GACCTTTGGGTAGGGGTGGGGATGGGGCGAAATTACTAAACGGAGTCACCTAGTGCAG”: the binding signal was 30300 fluorescence intensity (a.u.).

Consider “GCGGAGGAGGGCGGGAGGAAGCGGGTGGCGGCGGCGGAGTCGGAGTCACCTAGTGCAG”, for which the binding signal is 10900 fluorescence intensity (a.u.).

As for “ATCGGAGACTGACTGAGTGAAGGTTGGTTGGTTCACACTTCGGAGTCACCTAGTGCAG”, the binding signal was 8750 fluorescence intensity (a.u.).

For the sequence “GTACTCCCTCCATCCCTAAATGTTTGACGCCGTTGACTTTCGGAGTCACCTAGTGCAG”, the binding signal is 16000 fluorescence intensity (a.u.).

“CTGTATCCATCCCTAAATATTTGACGCCGTTGACTTTTCTCGGAGTCACCTAGTGCAG”: the binding signal was 25600 fluorescence intensity (a.u.).

For “AATAGCCTCGTCCCTGTAAACTCCCAATCCCTTTTTAAAACGGAGTCACCTAGTGCAG”, the binding signal is 8420 fluorescence intensity (a.u.).

As for “TCGGTTTCATACGTGGGGTCTGTTGGTGGAGGTGTTGCCACGGAGTCACCTAGTGCAG”, the binding signal is 9440 fluorescence intensity (a.u.).

Turning to “GACACATCTTAGTTTCATGAATTTGCACAAGAATTGCATGCGGAGTCACCTAGTGCAG”, the binding signal is 10800 fluorescence intensity (a.u.).

For the sequence “AGTCCGACTTTTCCTTTTTTTTTTCCGTGTTTTCCGTTTCCGGAGTCACCTAGTGCAG”, the binding signal is 14800 fluorescence intensity (a.u.).

Consider “CTGAAAATTTTGTGCGCTCACACCATGTGCTACATTTGTCCGGAGTCACCTAGTGCAG”, for which the binding signal is 10700 fluorescence intensity (a.u.).

Turning to “CAAAATCCTTTTTCTTTTTTTCATTTTTTCTGTGCTTTTTCGGAGTCACCTAGTGCAG”, the binding signal was 8680 fluorescence intensity (a.u.).

“CCCTTTTTTATACCGTGGCATATCTCTCTGCATTTAATCTCGGAGTCACCTAGTGCAG”: the binding signal was 13700 fluorescence intensity (a.u.).

For “TGTATGATGCTGTTGACTTTTTATCCAACGTTTGACCATCCGGAGTCACCTAGTGCAG”, the binding signal was 21200 fluorescence intensity (a.u.).

Take “CGTTCTGTCATTTGGGTTTTATGTTTGTTCTCTCTTGTTTCGGAGTCACCTAGTGCAG”: the binding signal was 12000 fluorescence intensity (a.u.).
